In the supplement of paper PMC6555819:

How the values were obtained:
Assay in all cases: PBM binding z-score (relative to random genomic background probes); higher = stronger binding; sequences stand for … in GC…GCGATTGACAGCGTAGAATGAAGG
[1] = tested on: FXR:RXRa (NR concentration 270 nM, RXRa partner concentration 90 nM)
In short: (§1)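 For binding z-scores, the reference was random background probes on custom Agilent 4×180K protein-binding microarrays. These arrays were incubated 1 h with ligand-free nuclear receptor dimers in PBS pH 7.4, 2% milk, 0.02% Triton X-100, 1 mM DTT, 0.2 mg/mL BSA and 0.4 mg/ml salmon testes DNA. Fluorescence was scanned after antibody detection of each partner (one per run) and regression-normalized.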

[2] = tested on: LXRa:RXRa (NR concentration 270 nM, RXRa partner concentration 90 nM)
In short: as §1

[3] = tested on: LXRa homodimer (NR concentration 270 nM)
In short: as §1

[4] = tested on: LXRb:RXRa (NR concentration 270 nM, RXRa partner concentration 90 nM)
In short: as §1

[5] = tested on: LXRb homodimer (NR concentration 270 nM)
In short: as §1

[6] = tested on: PPARa:RXRa (NR concentration 270 nM, RXRa partner concentration 90 nM)
In short: as §1

[7] = tested on: PPARg:RXRa (NR concentration 180 nM, RXRa partner concentration 90 nM)
In short: as §1

[8] = tested on: PPARg:RXRa 270nM:90nM, anti-RXR (NR concentration 270 nM, RXRa partner concentration 90 nM)
In short: as §1

[9] = tested on: PPARg:RXRa 30nM:10nM, anti-RXR (NR concentration 30 nM, RXRa partner concentration 10 nM)
In short: as §1

[10] = tested on: PPARg:RXRa 90nM:30nM, anti-RXR (NR concentration 90 nM, RXRa partner concentration 30 nM)
In short: as §1

Sequence	PBM binding z-score [1]	PBM binding z-score [2]	PBM binding z-score [3]	PBM binding z-score [4]	PBM binding z-score [5]	PBM binding z-score [6]	PBM binding z-score [7]	PBM binding z-score [8]	PBM binding z-score [9]	PBM binding z-score [10]
CTCGCAAGGTCGGTTGAGGTGAGTATACGGATAA	0.755	0.469	-0.26	0.374	-0.72	1.3	-0.0433	0.131	-0.357	-0.159
CCGAGGAGGTTATGGGGCATTCAGGCAACGGTGA	1.52	1.44	0.15	1.86	-0.173	2.84	1.66	2.11	0.0714	1.39
TCTGCTAGGTCAGTTGGTCAGGTAACGAGCTGCC	1.03	0.456	-0.298	0.248	0.236	1.48	0.452	1.74	1.15	1.3
ACTAGCAGGCCTAGTTTGGGTCACTCAAACAAAG	-0.223	-0.267	-0.434	0.356	-0.757	1.13	-0.314	0.138	-0.572	-0.184
CGTCCAAGGTCATAGGAGGTCAGTGAGGACAGAT	7.69	7.5	5.15	6.18	0.987	5.86	5.58	5.89	2.52	4.86
TCATAGAGGTAAAAGGTGAAAGTCGGTGTGGTAA	1.97	1.96	-0.0856	2.03	-0.828	4.69	6.33	6.66	5.72	7.33
CCTATTAGTTGACCATAAGGGCCACCGAAGCTCG	0.118	0.041	0.365	0.0156	0.659	0.169	0.368	0.219	0.231	0.304
ACTATTAGTTGAGTTAGGGCAACCGATACGACGC	-0.00299	-0.201	0.321	-0.189	0.544	-0.0901	0.832	0.293	0.372	0.303
TGTCAAAGTTTAAAGGTAACGTAAGTATCCACAC	1.49	1.72	0.175	1.29	-0.187	2.79	4.23	4.3	1.98	3.41
GCTTACGGGTCACAGGTTATAGCATGAATAGAAT	6.03	3.91	-0.00317	3.73	0.0394	5.75	7.57	6.67	4.61	6.2
CCGACTGGGGCAGAAAGGATACCATACCATCCGG	-0.81	-0.88	-0.438	-0.926	-1.2	-0.597	0.937	-0.0255	-0.593	-0.344
TCTGCTAGGTCAACGATGATCAGCTAATCTGCTA	3.12	1.96	-0.355	1.52	-0.366	3.32	2.74	2.86	2.03	2.38
GTACCATGGTGAATAGGTCGTTGATGAGTAGGCG	-0.238	0.114	-0.331	-0.0798	-0.524	0.641	0.623	0.293	-0.175	0.119
TCTCGGAGGACACGAAGGTCAGAGGTTTCCAGAG	1.53	1.38	0.357	1.1	-0.91	2.12	0.856	2.22	2.35	2.2
CGTCCACGGTCATAGGAGGTCAGTGAAGACAGAT	2.58	4.52	2.1	2.15	-0.643	2.16	0.881	0.977	-0.0793	0.32
TCTGCTAGGTCAGTTTGTCAGCTAACGAGCTGCC	0.772	0.567	-0.461	0.457	0.977	1.03	-0.179	1.12	1.38	1.4
CCAGACAGGTGAGAAGGTAACTGAGCCTCGATTA	-0.0558	-0.104	-0.12	-0.102	-0.691	0.592	0.397	0.61	-0.11	0.193
ATATGTAGGTTATGGGTCATTCAGGTTGGTTCGC	3.1	3.26	1.87	3.22	1.22	5.51	9.66	8.74	8.22	9.39
ATCTCTAGGTAAAGATAGTTCTGTGAATGCAAAT	0.34	0.239	-0.054	0.231	0.796	0.344	0.505	0.243	0.378	0.389
